System: CAMK2A
Settings: Compound Concentration (nM):1000
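Note: KINOMEscan scanMAX binding as percent activity remaining versus control; lower means stronger binding.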

SMILES	Percent Control [%]
CC1=C(C(=O)Nc2ccc3[nH]ncc3c2)C(c2ccc(Cl)c(Cl)c2)CC(=O)N1 (centres unmarked) [GSK299115A]	80
NS(=O)(=O)c1ccc(N/N=C2\C(=O)Nc3ccc(Cl)cc32)cc1 [GW280670X]	100
COc1cc(C=NNc2ncnc3c2cnn3-c2ccccc2)ccc1O [GW513184X]	97
COc1cc2ncnc(Nc3ccc4c(cnn4Cc4ccccc4)c3)c2cc1OC.Cl [GW282449A]	100
COC(=O)Nc1nc2ccc(Oc3ccc(NC(=O)Nc4cc(C(F)(F)F)ccc4F)cc3)cc2s1.Cl [GW693917A]	93
NS(=O)(=O)c1ccc(N/N=C2\C(=O)Nc3ccc(C(=O)NCc4ccncc4)cc32)cc1 [GW300657X]	66
Cl.O=C(Nc1ccc(Oc2ccc3[nH]c(NC(=O)c4ccco4)nc3c2)cc1)Nc1cc(C(F)(F)F)ccc1F [GW683134A]	85
COc1ccccc1-c1cc(/C=C2\C(=O)Nc3ncc(Br)cc32)cc(Br)c1O [GW442130X]	85
CN1CCN(C(=O)c2ccc(NC(=O)Nc3ccc(N(C)c4ccnc(Nc5ccc(CS(C)(=O)=O)cc5)n4)cc3)cc2)CC1.Cl [GW830263A]	86
Cc1cc(O)cc(C)c1/C=C/c1cncc(C(N)=O)c1 [GW435821X]	100

System: CAMK2B
Settings: Compound Concentration (nM):1000

SMILES	Percent Control [%]
O=C(Nc1n[nH]c2nc(-c3ccc(O)cc3)c(Br)cc12)C1CC1 [SB-725317]	97
COc1cccc(-c2c[nH]c3c(N/N=C/c4ccncc4)ncnc23)c1 [GW814408X]	81
Cl.O=C(O[C@H]1CN[C@H](C#Cc2cc3ncnc(Nc4ccc5c(cnn5Cc5ccccc5)c4)c3s2)C1)N1CCOCC1 [GSK200398A]	84
CCS(=O)(=O)c1ccc(OC)c(Nc2ncc(-c3cccc(OC)c3)o2)c1 [GW580509X]	80
COc1ccc2cc(-c3c(-c4ccncc4)nc(-c4ccc(S(C)(=O)=O)cc4C)n3C)ccc2c1 [SB-633825]	97
COc1ccc(COc2ccc(Cc3cnc(N)nc3N)cc2OC)cc1 [GW632580X]	96
C[C@@H](Oc1cc(-n2cnc3ccc(OC4CCN(C)CC4)cc32)sc1C(N)=O)c1ccccc1Cl [GSK579289A]	80
CCS(=O)(=O)c1ccc(OC)c(Nc2ncc(-c3cccc(F)c3)o2)c1 [GW621970X]	100
COc1cc(N2CCN(C(C)C)CC2)ccc1Nc1nc(Nc2ccc(F)cc2C(=O)NC[C@@H](O)CO)c2cc[nH]c2n1 [GSK1392956A]	64
COc1cc2ncn(-c3cc(O[C@H](C)c4ccccc4Cl)c(C(N)=O)s3)c2cc1OC [GSK237701A]	100
Cl.O=C(Nc1ccc(Oc2ccc3[nH]c(NC(=O)c4ccccc4)nc3c2)cc1)Nc1cc(C(F)(F)F)ccc1F [GW709042A]	95
COc1cc(C)c(N(C)C(=O)CN(C)C)cc1Nc1nc(Nc2cccc(F)c2C(N)=O)c2cc[nH]c2n1 [GSK2219385]	93
CCc1ccc(Oc2nccc(-c3c(-c4ccc(F)cc4)ncn3C3CCNCC3)n2)cc1 [SB-242719]	63
CC1=C(C(=O)Nc2ccc3[nH]ncc3c2)C(c2ccc3ccccc3c2)CC(=O)N1 (centres unmarked) [GSK270822A]	87
Nc1ncnc2occ(-c3ccc(NC(=O)Nc4cc(C(F)(F)F)ccc4F)cc3)c12 [GW770249X]	100
O=C1Nc2ccc(C(=O)c3ccco3)cc2C1=Cc1cc(Cl)c(O)c(Cl)c1 [GW406108X]	44
COc1ccc2[nH]c3c4[nH]c5ccc(OC)cc5c4c4c(c3c2c1)C(=O)NC4=O [GW296115X]	100
CN(C)CCNC(=O)Nc1ccc(N(C)c2ccnc(Nc3ccc(CS(C)(=O)=O)cc3)n2)cc1.Cl [GW830900A]	84
Cl.c1ccc(Cc2nc3ccc(Nc4ncnc5ccccc45)cc3[nH]2)cc1 [GR269666A]	99
COc1ccc2c(-c3ccnc(Nc4cccc(OC(F)(F)F)c4)n3)cnn2n1 [GW810372X]	100
COc1cccc(-n2ncc3c(N/N=C/c4ccncc4)ncnc32)c1 [GW784752X]	82
COc1cc(/C=N/Nc2ncnc3[nH]ncc23)ccc1O [GW578748X]	100
